This passage reports TF binding intensity results from the supplement of paper PMC10681739.

In this assay the target is T1, ETS1 (UniProt P14921).
T1 sequence: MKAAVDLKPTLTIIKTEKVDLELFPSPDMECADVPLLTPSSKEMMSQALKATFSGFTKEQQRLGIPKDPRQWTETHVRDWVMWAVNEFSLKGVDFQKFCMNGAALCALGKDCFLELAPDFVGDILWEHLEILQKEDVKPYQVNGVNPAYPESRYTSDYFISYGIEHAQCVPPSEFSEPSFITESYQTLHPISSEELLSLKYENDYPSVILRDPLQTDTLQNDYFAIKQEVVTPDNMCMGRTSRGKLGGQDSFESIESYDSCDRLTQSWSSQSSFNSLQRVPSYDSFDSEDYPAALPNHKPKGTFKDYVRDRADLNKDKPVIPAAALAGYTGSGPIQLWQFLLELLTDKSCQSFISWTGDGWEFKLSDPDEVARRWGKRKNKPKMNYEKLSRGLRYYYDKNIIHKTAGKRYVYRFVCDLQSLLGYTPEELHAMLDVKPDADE
The assay can be described thus: TF binding intensity (PBM fluorescence), negative control probe (arbitrary fluorescence units); higher = stronger binding. The protocol:
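gcPBM negative-control 36-bp genomic probes lacking TF binding sites. Each was incubated with recombinant human ETS1 or RUNX1 alone and detected by antibody fluorescence. Values are medians over replicate spots (4 spots for the ETS1-RUNX1 arrays, 3 for the ETS1-ETS1 array). The probes sit in constant array flanks that are not printed.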
For “TCCAGAATTGCAAGGTCTGGGGAGCTGGGTGCCACA (protein concentration 10 nM)”, the TF binding intensity is 107.
In the case of “TTATCAAGTGAATCAAGCCATTGTCGGGTCGAAATA (protein concentration 10 nM)” it was 117.
Then “GGGCCGCGCCGAGGGGACCACGGGACGCCCTCCTTC (protein concentration 10 nM)”, with 102; and “CCCCAGTAGAAGCCACCCAGCCTTTTGTTTGTTTTC (protein concentration 10 nM)”, with 133.
In the case of “CCCCTGTGCAACCTTTCATTCCCTAAGCCACTTTTC (protein concentration 10 nM)” it was 139; in that of “TTGTGTTCTTATCAAATTATTAAGATTTTAGGTGAG (protein concentration 10 nM)”, 133.
“CCACCGAGTGTTCTCGTTGCTCCACCGTAGCATCAG (protein concentration 10 nM)” showed a TF binding intensity of 124.
For the sequence “AAGTATTGTAGTTGTTGTGGTAAAAACAGATAGATA (protein concentration 1 nM)”, the TF binding intensity worked out at 529.
“CATAGTTGCACCTGGTCTACTTTGCTGTCAATTTGT (protein concentration 10 nM)” showed a TF binding intensity of 126.
Sequence “CTCCACGACCCTGAAACTAGAACAAGACCTCTCCTC (protein concentration 10 nM)” gave a TF binding intensity of 165.
In the case of “CCCAATCTGTAACAACCCACATCTGTTCCTTATTTG (protein concentration 1 nM)” it was 466; in that of “AGGCATAACAGAAAAACCTCAACTTAAATAGTGCTG (protein concentration 1 nM)”, 626; in that of “ACCCTGAGCCCTCTCCCGCTCCCTGGGTCTCAGCCT (protein concentration 10 nM)”, 98.1.
